Laboratory results taken from PubChem BioAssay AID1159580 (chemical genetic matrix, 2015).
Screen size: about 5,500 compounds; about 2,000 (36%) were called active. Roughly 18% stayed inconclusive and do not appear here. Rule as the data show it: active = normalized growth mostly below about 0.91 (no sharp cut-off); inconclusive = no clear call, values can overlap the other calls; inactive = mostly above about 0.92. The list shows a part of the results.

Assay: chemical genetic growth profiling, strain panel (AID 1159580);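 also: tested at 20 µM; growth read once vehicle control cultures reached saturation at 30 °C; 1 = growth at the plate median or of vehicle wells; lower values mean less growth of the strain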
Details: growth OD

Measured: normalized growth

COc1cc(O)c2c(=O)cc(-c3ccc(O)cc3)oc2c1
inactive: S. cerevisiae deletion strains, locus YBR021W, strain FUR4, active compounds read low 1.02 | S. cerevisiae deletion strains, locus YBR229C, strain ROT2, active compounds read low 1 | S. cerevisiae deletion strains, locus YCL029C, strain bik1, active compounds read low 1 | S. cerevisiae deletion strains, locus YDL035C, strain GPR1, active compounds read low 1 | S. cerevisiae deletion strains, locus YDL074C, strain BRE1, active compounds read low 1.01 | S. cerevisiae deletion strains, locus YDL101C, strain DUN1, active compounds read low 1.02 | S. cerevisiae deletion strains, locus YDL185W, strain tfp1, active compounds read low 1.02 | S. cerevisiae deletion strains, locus YDL192W, strain arf1, active compounds read low 1.05 | S. cerevisiae deletion strains, locus YDR101C, strain arx1, active compounds read low 1.03 | S. cerevisiae deletion strains, locus YDR162C, strain NBP2, active compounds read low 1.06 | S. cerevisiae deletion strains, locus YDR318W, strain mcm21, active compounds read low 1.02 | S. cerevisiae deletion strains, locus YDR388W, active compounds read low 0.994 | S. cerevisiae deletion strains, locus YDR502C, strain sam2, active compounds read low 1 | S. cerevisiae deletion strains, locus YEL061C, strain CIN8, active compounds read low 1 | S. cerevisiae deletion strains, locus YER110C, active compounds read low 1.02 | S. cerevisiae deletion strains, locus YER155C, strain BEM2, active compounds read low 1.04 | S. cerevisiae deletion strains, locus YER167W, strain BCK2, active compounds read low 1.02 | S. cerevisiae deletion strains, locus YGL078C, strain dbp3, active compounds read low 1.03 | S. cerevisiae deletion strains, locus YGL086W, strain mad1, active compounds read low 1 | S. cerevisiae deletion strains, locus YGL248W, strain PDE1, active compounds read low 1.02 | S. cerevisiae deletion strains, locus YGR135W, strain pre9, active compounds read low 1.04 | S. cerevisiae deletion strains, locus YGR252W, strain gcn5, active compounds read low 0.949 | S. cerevisiae deletion strains, locus YHR030C, strain SLT2, active compounds read low 1.01 | S. cerevisiae deletion strains, locus YHR079C, strain IRE1 (second series), active compounds read low 1.01 | S. cerevisiae deletion strains, locus YHR094C, strain hxt1, active compounds read low 0.996 | S. cerevisiae deletion strains, locus YHR129C, strain ARP1, active compounds read low 1.01 | S. cerevisiae deletion strains, locus YHR200W, strain rpn10, active compounds read low 1.07 | S. cerevisiae deletion strains, locus YIL066C, strain RNR3, active compounds read low 1.02 | S. cerevisiae deletion strains, locus YIL073C, strain SPO22, active compounds read low 1.02 | S. cerevisiae deletion strains, locus YIL125W, strain kgd1, active compounds read low 1.02 | S. cerevisiae deletion strains, locus YJL095W, strain BCK1, active compounds read low 1.05 | S. cerevisiae deletion strains, locus YJL134W, strain LCB3, active compounds read low 0.997 | S. cerevisiae deletion strains, locus YJL168C, strain set2, active compounds read low 1 | S. cerevisiae deletion strains, locus YJL187C, strain SWE1 (second series), active compounds read low 1.02 | S. cerevisiae deletion strains, locus YJR043C, strain POL32, active compounds read low 1 | S. cerevisiae deletion strains, locus YJR075W, strain HOC1, active compounds read low 1 | S. cerevisiae deletion strains, locus YKL009W, strain mrt4, active compounds read low 0.981 | S. cerevisiae deletion strains, locus YKL068W, active compounds read low 1 | S. cerevisiae deletion strains, locus YKL085W, strain MDH1 (second series), active compounds read low 0.994 | S. cerevisiae deletion strains, locus YKL085W, strain MDH1, active compounds read low 0.994 | S. cerevisiae deletion strains, locus YKR001C, strain vps1, active compounds read low 1.01 | S. cerevisiae deletion strains, locus YLR039C, strain RIC1, active compounds read low 1.07 | S. cerevisiae deletion strains, locus YLR058C, strain SHM2, active compounds read low 1.01 | S. cerevisiae deletion strains, locus YLR102C, strain apc9, active compounds read low 1.04 | S. cerevisiae deletion strains, locus YLR262C, strain YPT6, active compounds read low 1.07 | S. cerevisiae deletion strains, locus YLR268W, strain sec22, active compounds read low 1.01 | S. cerevisiae deletion strains, locus YLR330W, strain CHS5, active compounds read low 0.997 | S. cerevisiae deletion strains, locus YLR342W, strain FKS1 (second series), active compounds read low 1.01 | S. cerevisiae deletion strains, locus YLR371W, strain rom2, active compounds read low 1.03 | S. cerevisiae deletion strains, locus YLR418C, strain cdc73, active compounds read low 0.998 | S. cerevisiae deletion strains, locus YML016C, strain PPZ1, active compounds read low 0.994 | S. cerevisiae deletion strains, locus YML032C, strain rad52, active compounds read low 0.996 | S. cerevisiae deletion strains, locus YML124C, strain tub3, active compounds read low 1.02 | S. cerevisiae deletion strains, locus YMR078C, strain ctf18, active compounds read low 1.02 | S. cerevisiae deletion strains, locus YMR223W, strain ubp8, active compounds read low 1.04 | S. cerevisiae deletion strains, locus YMR307W, strain GAS1, active compounds read low 0.907 | S. cerevisiae deletion strains, locus YNL067W, strain RPL9B, active compounds read low 1.03 | S. cerevisiae deletion strains, locus YNL233W, strain BNI4, active compounds read low 1.02 | S. cerevisiae deletion strains, locus YNL250W, strain rad50, active compounds read low 1.02 | S. cerevisiae deletion strains, locus YNL271C, strain bni1, active compounds read low 1.04 | S. cerevisiae deletion strains, locus YNL298W, strain CLA4, active compounds read low 0.963 | S. cerevisiae deletion strains, locus YNL307C, strain MCK1, active compounds read low 0.994 | S. cerevisiae deletion strains, locus YNR052C, strain pop2, active compounds read low 1.01 | S. cerevisiae deletion strains, locus YOL006C, strain TOP1, active compounds read low 1.04 | S. cerevisiae deletion strains, locus YOL012C, strain htz1 0.814 | S. cerevisiae deletion strains, locus YOL147C, strain pex11, active compounds read low 1.02 | S. cerevisiae deletion strains, locus YOR061W, strain CKA2, active compounds read low 1 | S. cerevisiae deletion strains, locus YOR069W, strain VPS5, active compounds read low 0.999 | S. cerevisiae deletion strains, locus YOR136W, strain idh2, active compounds read low 0.993 | S. cerevisiae deletion strains, locus YOR144C, strain elg1, active compounds read low 1.04 | S. cerevisiae deletion strains, locus YOR184W, strain ser1, active compounds read low 1.07 | S. cerevisiae deletion strains, locus YOR316C, strain cot1, active compounds read low 1.02 | S. cerevisiae deletion strains, locus YPL055C, strain LGE1, active compounds read low 1.02 | S. cerevisiae deletion strains, locus YPR119W, strain clb2, active compounds read low 1.01 | S. cerevisiae deletion strains, locus YPR141C, strain kar3, active compounds read low 1.08 | S. cerevisiae deletion strains, locus YPR163C, strain tif3, active compounds read low 0.996 | S. cerevisiae deletion strains, locus YPR167C, strain met16, active compounds read low 1.02 | S. cerevisiae deletion strains, strain wtn01, active compounds read low 1.02 | S. cerevisiae strains, strain wild type, active compounds read low 1.01
active: S. cerevisiae deletion strains, locus YIR030C, strain dcg1, active compounds read low 1.08 [resistant]
